Experimental data published in PubChem BioAssay (Tox21).
Where “and” joins values, the source holds several entries; their conditions need not be identical. Identical values can stand only once. Inconclusive results are not listed. A call without a number means that no potency is given here. Where a structure was tested more than once in an assay, its records may differ in their call. Calls of active or inactive are those of the source. Unless noted, calls follow the shape of the full dose curve.

Columns and labels:
[1] = qHTS assay to identify small molecule agonists of the vitamin D receptor (VDR) signaling pathway - cell viability counter screen (AID 743224; active = well fitted curve in the direction sought with a large enough effect in the repeat runs; an effect the other way counts as inactive or inconclusive; also: nearly all actives have a fitted effect of over 50% in size; also: potency is read from the fitted curve at half-maximal effect)
How it was run: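 VDR-bla cells, 4 h after plating, exposed to compounds for 16 h at 37C; viability then read in the same wells as CellTiter-Glo luminescence after 30 min at room temperature, following the bla FRET read.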

[2] = qHTS assay to identify small molecule agonists of the NFkB signaling pathway (AID 1159509; active = well fitted curve in the direction sought with a large enough effect in the signal ratio in the repeat runs, not every such curve was filed as active; the % refers to the signal ratio; also: series mostly up to about 61 µM)
How it was run: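 ME-180 NFkB-bla, 2,000 cells/well, overnight plating; cpd pinned in DMSO, 5 h 37 C; B/G FRET substrate 1.5 h RT; ex 405, em 460/530 nm.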

[3] = qHTS assay to identify small molecule agonists of the NFkB signaling pathway - cell viability counter screen (AID 1159515); also: nearly all actives have a fitted effect of over 55% in size; also: potency is read from the fitted curve at half-maximal effect
How it was run: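 NFkB-bla ME-180 cells, 2,000/well, plated overnight at 37 C; compound added for 5 hr at 37 C. Viability read in the same wells as the bla reporter, by CellTiter-Glo luminescence after 30 min at room temperature.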

[4] = qHTS assay to identify small molecule agonists of the endoplasmic reticulum stress response signaling pathway (AID 1159516; active = well fitted activation curve with a large enough effect in the signal ratio in the repeat runs, not every such curve was filed as active; the % refers to the signal ratio)
How it was run: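 CellSensor ESRE-bla HeLa cells, 1,500 per well, plated overnight, then exposed to compounds for 5 hr at 37 C. Beta-lactamase reporter read with LiveBLAzer B/G FRET substrate after 2 hr at room temperature, 405 nm excitation, 460 and 530 nm emission.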

[5] = qHTS assay to identify small molecule agonists of the endoplasmic reticulum stress response signaling pathway - cell viability counter screen (AID 1159517);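 also: HeLa cells carrying an ER stress response element beta-lactamase reporter; series mostly up to about 61 µM; nearly all actives have a fitted effect of over 50% in size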
How it was run: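 CellTiter-Glo was added to wells already read for beta-lactamase FRET, and luminescence was recorded 30 min later. Cells: ESRE-bla HeLa, 1,500 per well, compound exposure 5 hr at 37 C.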

[6] = qHTS assay to identify small molecule antagonists of the retinoid-related orphan receptor gamma (ROR-gamma) signaling pathway - cell viability counter screen (AID 1159520; active = well fitted curve in the direction sought with a large enough effect in the repeat runs; an effect the other way counts as inactive or inconclusive; also: nearly all actives have a fitted effect of over 50% in size; also: potency is read from the fitted curve at half-maximal effect)
How it was run: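 Tet-on ROR gamma CHO cells (1,000/well) were plated 4 hr, given compounds in DMSO for 2 hr at 37 C, then induced with 1 uM final doxycycline for 16 hr. Viability was read as ATP by CellTiter-Glo luminescence after 30 min.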

[7] = molecular target: Nuclear receptor ROR-gamma (Homo sapiens) (UniProt P51449); assay: qHTS assay to identify small molecule antagonists of the retinoid-related orphan receptor gamma (ROR-gamma) signaling pathway (AID 1159521; active = well fitted curve in the direction sought with a large enough effect in the repeat runs; an effect the other way counts as inactive or inconclusive; also: nearly all actives have a fitted effect of over 50% in size; also: potency is read from the fitted curve at half-maximal effect)
How it was run: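 Test compounds were applied to Tet-on RORγ CHO cells 2 h ahead of doxycycline hyclate (1 uM final). Luciferase reporter activity was quantified by luminescence after 16 h at 37 C and 5% CO2.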

[8] = qHTS assay to identify small molecule agonists of the AP-1 signaling pathway - cell viability counter screen (AID 1159525); also: nearly all actives have a fitted effect of over 55% in size
How it was run: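 ME-180 AP-1-bla, 2500 cells/well, Opti-MEM + 0.5% dialyzed FBS; overnight 37 °C; cpd 15-pt titration, 5 h 37 °C; CellTiter-Glo 30 min RT; luminescence read; normalised to TOAB and DMSO controls.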

[9] = qHTS assay to identify small molecule agonists of the AP-1 signaling pathway (AID 1159526)
[10] = qHTS assay to identify small molecule antagonists of the vitamin D receptor (VDR) signaling pathway - cell viability counter screen (AID 743225; active = well fitted curve in the direction sought with a large enough effect in the repeat runs; an effect the other way counts as inactive or inconclusive; also: nearly all actives have a fitted effect of over 50% in size)
How it was run: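 Compounds were pinned onto VDR-bla HEK 293T cells together with 1-alpha,25-dihydroxyvitamin D3 at 3 nM final. After 16 h at 37C and 5% CO2 plus the reporter readout, cell viability was measured by CellTiter-Glo luminescence (30 min, room temperature).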

## CCCCOCCOCCO
[1]
  Potency: inactive
[2]
  outcome: inactive
[3]
  Potency: inactive
[4]
  Potency: inactive
[5]
  Potency: inactive
[6]
  Potency: inactive
[7]
  Potency: inactive
[8]
  Potency: inactive
[9]
  outcome: inactive

## CC(CCC(=O)O)(c1ccc(O)cc1)c1ccc(O)cc1
[1]
  Potency: inactive
[2]
  outcome: inactive
[3]
  Potency: inactive
[4]
  Potency: inactive
[5]
  Potency: inactive
[6]
  Potency: inactive
[7]
  Potency: inactive
[8]
  Potency: inactive
[9]
  outcome: inactive

## COC(=O)Nc1nc2ccc(S(=O)c3ccccc3)cc2[nH]1 (centres undefined)
[1]
  Potency: inactive
[10]
  Potency: inactive
[2]
  outcome: inactive
[3]
  Potency: inactive
[4]
  Potency: inactive
[5]
  Potency: inactive
[6]
  Potency: inactive
[7]
  Potency: inactive
[8]
  Potency: inactive
[9]
  outcome: inactive

## COC(=O)c1ccccc1
[1]
  Potency: inactive
[2]
  outcome: inactive
[3]
  Potency: inactive
[4]
  Potency: inactive
[5]
  Potency: inactive
[6]
  Potency: inactive
[7]
  Potency: inactive
[8]
  Potency: inactive
[9]
  outcome: inactive

## O=Cc1ccccc1O
[1]
  Potency: inactive
[2]
  outcome: inactive
[3]
  Potency: inactive
[4]
  Potency: inactive
[5]
  Potency: inactive
[6]
  Potency: inactive
[7]
  Potency: inactive
[8]
  Potency: inactive
[9]
  outcome: inactive

## O=C(c1ccc(OCCN2CCCCC2)cc1)c1c(-c2ccc(O)cc2)sc2cc(O)ccc12
[1]
  Potency: 55 µM (active) and 21.9 µM (active) and 33.5 µM (active)
[2]
  outcome: inactive
[3]
  Potency: 55 µM (active) and 54.9 µM (active) and inactive
[4]
  Potency: inactive
[5]
  Potency: inactive
[6]
  Potency: 61.2 µM (active) and inactive
[7]
  Potency: 13.7 µM (active) and 19.3 µM (active)
[8]
  Potency: inactive
[9]
  outcome: inactive

## c1cc(N(CC2CO2)CC2CO2)ccc1OCC1CO1 (centres undefined)
[1]
  Potency: inactive
[10]
  Potency: inactive
[2]
  outcome: inactive
[3]
  Potency: inactive
[4]
  Potency: inactive
[5]
  Potency: inactive
[6]
  Potency: inactive
[7]
  Potency: 54.5 µM (active) and 61.1 µM (active)
[8]
  Potency: inactive
[9]
  outcome: inactive

## Cc1[nH]c(=O)c(C#N)cc1-c1ccncc1
[1]
  Potency: inactive
[2]
  outcome: inactive
[3]
  Potency: inactive
[4]
  Potency: inactive
[5]
  Potency: inactive
[6]
  Potency: inactive
[7]
  Potency: inactive
[8]
  Potency: inactive
[9]
  outcome: inactive

## Cc1ncc[nH]1
[1]
  Potency: inactive
[2]
  outcome: inactive
[3]
  Potency: inactive
[4]
  Potency: inactive
[5]
  Potency: inactive
[6]
  Potency: inactive
[7]
  Potency: inactive
[8]
  Potency: inactive
[9]
  outcome: inactive

## O=C(O)c1ccccc1Nc1cccc(C(F)(F)F)c1
[1]
  Potency: inactive
[2]
  outcome: inactive
[3]
  Potency: inactive
[4]
  Potency: inactive
[5]
  Potency: inactive
[6]
  Potency: inactive
[7]
  Potency: inactive
[8]
  Potency: inactive
[9]
  outcome: inactive

## CC(C)Oc1ccc2c(=O)c(-c3ccccc3)coc2c1
[1]
  Potency: inactive
[2]
  outcome: inactive
[3]
  Potency: inactive
[4]
  Potency: inactive
[5]
  Potency: inactive
[6]
  Potency: inactive
[7]
  Potency: inactive
[8]
  Potency: inactive
[9]
  outcome: inactive

## Nc1ccc(Cl)cc1Cl
[1]
  Potency: inactive
[2]
  outcome: inactive
[3]
  Potency: inactive
[4]
  Potency: inactive
[5]
  Potency: inactive
[6]
  Potency: inactive
[7]
  Potency: inactive
[8]
  Potency: inactive
[9]
  outcome: inactive

## NC=O
[1]
  Potency: inactive
[10]
  Potency: inactive
[2]
  outcome: inactive
[3]
  Potency: inactive
[4]
  Potency: inactive
[5]
  Potency: inactive
[6]
  Potency: inactive
[7]
  Potency: inactive
[8]
  Potency: inactive
[9]
  outcome: inactive

## C[C@]12CC[C@H]3[C@@H](CCC4=CC(=O)CC[C@@]43C)[C@@H]1CC[C@@H]2C(=O)CO
[1]
  Potency: inactive
[10]
  Potency: inactive
[2]
  outcome: inactive
[3]
  Potency: inactive
[4]
  Potency: inactive
[5]
  Potency: inactive
[6]
  Potency: inactive
[7]
  Potency: 27.3 µM (active)
[8]
  Potency: inactive
[9]
  outcome: inactive

## CCOCCOCCO
[1]
  Potency: inactive
[2]
  outcome: inactive
[3]
  Potency: inactive
[4]
  Potency: inactive
[5]
  Potency: inactive
[6]
  Potency: inactive
[7]
  Potency: inactive
[8]
  Potency: inactive
[9]
  outcome: inactive

## O=C(OCc1ccccc1)c1ccccc1O
[1]
  Potency: inactive
[10]
  Potency: inactive
[2]
  outcome: inactive
[3]
  Potency: inactive
[4]
  Potency: inactive
[5]
  Potency: inactive
[6]
  Potency: inactive
[7]
  Potency: inactive
[8]
  Potency: inactive
[9]
  outcome: inactive

## C[Si](C)(C)O[Si](C)(C)C
[1]
  Potency: inactive
[10]
  Potency: inactive
[2]
  outcome: inactive
[3]
  Potency: inactive
[4]
  Potency: inactive
[5]
  Potency: inactive
[6]
  Potency: inactive
[7]
  Potency: inactive
[8]
  Potency: inactive
[9]
  outcome: inactive

## O=S(=O)(O)c1ccc(O)cc1
[1]
  Potency: inactive
[10]
  Potency: inactive
[2]
  outcome: inactive
[3]
  Potency: inactive
[4]
  Potency: inactive
[5]
  Potency: inactive
[6]
  Potency: inactive
[7]
  Potency: inactive
[8]
  Potency: inactive
[9]
  outcome: inactive

## O=CCc1ccccc1
[1]
  Potency: inactive
[10]
  Potency: inactive
[2]
  outcome: inactive
[3]
  Potency: inactive
[4]
  Potency: inactive
[5]
  Potency: inactive
[6]
  Potency: inactive
[7]
  Potency: inactive
[8]
  Potency: inactive
[9]
  outcome: inactive

## C/C=C/C(=O)O
[1]
  Potency: inactive
[10]
  Potency: inactive
[2]
  outcome: inactive
[3]
  Potency: inactive
[4]
  Potency: inactive
[5]
  Potency: inactive
[6]
  Potency: inactive
[7]
  Potency: inactive
[8]
  Potency: inactive
[9]
  outcome: inactive

## O=c1oc(=O)c2cc3c(=O)oc(=O)c3cc12
[1]
  Potency: inactive
[10]
  Potency: inactive
[2]
  outcome: inactive
[3]
  Potency: inactive
[4]
  Potency: inactive
[5]
  Potency: inactive
[6]
  Potency: inactive
[7]
  Potency: inactive
[8]
  Potency: inactive
[9]
  outcome: inactive

## C[C@]12CCC(=O)C=C1CC[C@@H]1[C@@H]2C(=O)C[C@@]2(C)[C@H]1CC[C@]2(O)C(=O)CO
[1]
  Potency: 24.5 µM (active) and inactive
[10]
  Potency: inactive
[2]
  outcome: inactive
[3]
  Potency: inactive
[4]
  Potency: inactive
[5]
  Potency: inactive
[6]
  Potency: inactive
[7]
  Potency: inactive
[8]
  Potency: inactive
[9]
  outcome: inactive

## CC(C)=CCCC(C)CCO (centres undefined)
[1]
  Potency: inactive
[10]
  Potency: inactive
[2]
  outcome: inactive
[3]
  Potency: inactive
[4]
  Potency: inactive
[5]
  Potency: inactive
[6]
  Potency: inactive
[7]
  Potency: inactive
[8]
  Potency: inactive
[9]
  outcome: inactive
